According to the supplement of paper PMC11006884:
About 6,500 targets were measured; listed, in parts, are those with a hit and a random draw of the rest. About 2% of all pairs of compound and target were hits.

compound: COC(=O)C#Cc1ccccc1 [methyl 3-phenylpropiolate]; assay: log2 ratio of iodoacetamide-alkyne labeling of the cysteine site, DMSO over compound (competition); higher = stronger covalent engagement of the cysteine by the compound, active = 1 or more; settings: 500 µM; treatment time 1 h; system: HEK293T cell lysate
Outline: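 The log2 competition ratio per cysteine is defined as mean reporter intensity in control channels over mean reporter intensity in compound channels. Lysate from HEK293T cells (2 mg/mL) received electrophile (500 µM) or vehicle for 1 h at ambient temperature, followed by iodoacetamide alkyne for 1 h. Samples were clicked to sCIP-TMT reagents, pooled, trypsin-digested overnight at 37 °C, streptavidin-enriched, acid-eluted and run on Orbitrap Eclipse LC-MS/MS with FAIMS, with quantification in FragPipe. Three replicates with duplicate channels were used, and any cysteine quantified in only one replicate was excluded.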

UniProt Q7Z3T8, sequence (Q7Z3T8 whole entry, looked up): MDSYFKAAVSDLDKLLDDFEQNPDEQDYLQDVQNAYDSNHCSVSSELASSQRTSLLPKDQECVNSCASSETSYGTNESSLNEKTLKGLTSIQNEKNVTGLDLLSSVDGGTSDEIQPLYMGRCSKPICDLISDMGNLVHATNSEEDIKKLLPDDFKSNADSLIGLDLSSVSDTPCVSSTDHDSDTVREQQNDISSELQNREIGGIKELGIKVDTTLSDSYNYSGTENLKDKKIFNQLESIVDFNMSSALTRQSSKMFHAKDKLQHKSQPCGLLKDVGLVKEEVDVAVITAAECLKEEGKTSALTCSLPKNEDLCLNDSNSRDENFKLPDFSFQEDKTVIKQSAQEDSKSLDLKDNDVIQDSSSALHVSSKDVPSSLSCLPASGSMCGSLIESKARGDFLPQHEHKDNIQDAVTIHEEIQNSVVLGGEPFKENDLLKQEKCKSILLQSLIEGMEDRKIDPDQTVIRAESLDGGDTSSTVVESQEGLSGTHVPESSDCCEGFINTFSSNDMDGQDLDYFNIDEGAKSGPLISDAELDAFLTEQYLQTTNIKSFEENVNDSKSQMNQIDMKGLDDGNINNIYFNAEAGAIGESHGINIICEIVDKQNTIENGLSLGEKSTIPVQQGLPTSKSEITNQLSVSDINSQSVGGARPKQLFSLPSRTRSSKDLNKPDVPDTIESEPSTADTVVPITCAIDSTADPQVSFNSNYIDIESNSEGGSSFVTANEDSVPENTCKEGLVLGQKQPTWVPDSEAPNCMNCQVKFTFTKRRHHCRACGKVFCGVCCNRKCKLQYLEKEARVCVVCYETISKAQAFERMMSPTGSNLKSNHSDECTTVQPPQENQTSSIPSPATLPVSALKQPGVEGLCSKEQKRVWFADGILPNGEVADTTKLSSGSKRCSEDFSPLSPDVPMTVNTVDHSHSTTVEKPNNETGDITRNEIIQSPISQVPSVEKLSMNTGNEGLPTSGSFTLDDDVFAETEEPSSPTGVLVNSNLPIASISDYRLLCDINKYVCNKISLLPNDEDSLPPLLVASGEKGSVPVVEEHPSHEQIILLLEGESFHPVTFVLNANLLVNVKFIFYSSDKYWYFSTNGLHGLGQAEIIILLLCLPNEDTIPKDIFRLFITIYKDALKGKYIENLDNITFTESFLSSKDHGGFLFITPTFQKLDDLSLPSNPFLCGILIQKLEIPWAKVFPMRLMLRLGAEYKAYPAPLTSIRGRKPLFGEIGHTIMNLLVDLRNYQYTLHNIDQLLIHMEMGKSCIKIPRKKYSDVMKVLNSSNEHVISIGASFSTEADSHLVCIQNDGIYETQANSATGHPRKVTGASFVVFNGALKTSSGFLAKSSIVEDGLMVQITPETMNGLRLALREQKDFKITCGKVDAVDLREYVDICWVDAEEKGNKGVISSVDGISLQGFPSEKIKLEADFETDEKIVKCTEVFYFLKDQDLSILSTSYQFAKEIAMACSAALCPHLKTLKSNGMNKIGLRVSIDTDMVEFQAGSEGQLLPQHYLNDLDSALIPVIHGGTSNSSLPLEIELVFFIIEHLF
UniProt Q8IVM0, sequence (Q8IVM0 whole entry, looked up): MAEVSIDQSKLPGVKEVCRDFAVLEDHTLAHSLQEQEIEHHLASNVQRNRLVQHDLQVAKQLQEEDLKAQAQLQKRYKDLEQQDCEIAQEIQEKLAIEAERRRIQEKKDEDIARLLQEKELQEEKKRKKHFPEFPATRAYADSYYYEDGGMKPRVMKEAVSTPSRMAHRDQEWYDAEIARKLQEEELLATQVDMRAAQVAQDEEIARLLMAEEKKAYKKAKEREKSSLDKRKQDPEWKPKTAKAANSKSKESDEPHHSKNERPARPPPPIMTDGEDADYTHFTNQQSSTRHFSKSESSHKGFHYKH
UniProt Q8IX12, sequence (Q8IX12 whole entry, looked up): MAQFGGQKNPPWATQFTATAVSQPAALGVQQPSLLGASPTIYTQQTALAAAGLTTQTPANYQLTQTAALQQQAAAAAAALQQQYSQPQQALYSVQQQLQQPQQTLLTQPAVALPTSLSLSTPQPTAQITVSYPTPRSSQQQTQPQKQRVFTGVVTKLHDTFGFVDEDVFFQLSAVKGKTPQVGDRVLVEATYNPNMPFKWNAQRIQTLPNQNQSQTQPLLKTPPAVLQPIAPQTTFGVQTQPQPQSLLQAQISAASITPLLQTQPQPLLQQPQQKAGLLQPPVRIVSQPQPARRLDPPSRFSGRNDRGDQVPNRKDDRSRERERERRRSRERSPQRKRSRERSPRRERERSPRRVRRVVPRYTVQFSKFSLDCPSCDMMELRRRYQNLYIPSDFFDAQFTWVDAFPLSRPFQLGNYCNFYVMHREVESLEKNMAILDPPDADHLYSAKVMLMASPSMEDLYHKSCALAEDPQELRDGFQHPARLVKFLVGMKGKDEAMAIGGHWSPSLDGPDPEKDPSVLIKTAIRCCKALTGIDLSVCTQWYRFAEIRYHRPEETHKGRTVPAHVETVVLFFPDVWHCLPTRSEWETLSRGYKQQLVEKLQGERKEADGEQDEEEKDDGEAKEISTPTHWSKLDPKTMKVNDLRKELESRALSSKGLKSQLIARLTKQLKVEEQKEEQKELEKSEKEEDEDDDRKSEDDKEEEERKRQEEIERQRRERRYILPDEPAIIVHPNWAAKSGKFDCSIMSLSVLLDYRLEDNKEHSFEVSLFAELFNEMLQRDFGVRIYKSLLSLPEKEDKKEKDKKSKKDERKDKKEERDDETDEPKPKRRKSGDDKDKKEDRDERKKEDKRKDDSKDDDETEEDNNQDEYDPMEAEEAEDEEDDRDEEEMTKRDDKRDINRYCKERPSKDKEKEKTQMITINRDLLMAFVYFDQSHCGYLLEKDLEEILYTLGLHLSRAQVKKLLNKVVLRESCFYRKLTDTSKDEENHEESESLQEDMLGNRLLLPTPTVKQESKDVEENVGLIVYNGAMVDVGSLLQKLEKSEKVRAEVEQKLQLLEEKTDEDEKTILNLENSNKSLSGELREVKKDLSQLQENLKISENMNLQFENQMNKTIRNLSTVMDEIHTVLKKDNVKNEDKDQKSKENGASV
UniProt Q6NUN9, sequence (Q6NUN9 whole entry): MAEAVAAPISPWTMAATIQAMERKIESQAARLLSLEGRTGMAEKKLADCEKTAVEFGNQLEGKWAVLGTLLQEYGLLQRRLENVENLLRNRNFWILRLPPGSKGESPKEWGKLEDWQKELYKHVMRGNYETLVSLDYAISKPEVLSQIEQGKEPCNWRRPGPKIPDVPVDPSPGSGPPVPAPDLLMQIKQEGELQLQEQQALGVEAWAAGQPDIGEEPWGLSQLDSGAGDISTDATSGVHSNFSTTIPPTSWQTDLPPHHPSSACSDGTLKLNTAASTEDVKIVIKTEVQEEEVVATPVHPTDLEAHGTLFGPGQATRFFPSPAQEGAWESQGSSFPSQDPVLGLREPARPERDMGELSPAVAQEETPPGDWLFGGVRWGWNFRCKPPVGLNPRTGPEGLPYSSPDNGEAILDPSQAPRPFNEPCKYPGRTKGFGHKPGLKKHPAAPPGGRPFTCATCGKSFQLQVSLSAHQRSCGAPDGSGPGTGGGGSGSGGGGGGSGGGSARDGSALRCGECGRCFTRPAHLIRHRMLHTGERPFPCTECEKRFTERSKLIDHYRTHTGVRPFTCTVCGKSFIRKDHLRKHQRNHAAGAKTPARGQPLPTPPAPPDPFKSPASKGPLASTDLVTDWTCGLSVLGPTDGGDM
UniProt Q8IWD4, sequence (Q8IWD4 whole entry): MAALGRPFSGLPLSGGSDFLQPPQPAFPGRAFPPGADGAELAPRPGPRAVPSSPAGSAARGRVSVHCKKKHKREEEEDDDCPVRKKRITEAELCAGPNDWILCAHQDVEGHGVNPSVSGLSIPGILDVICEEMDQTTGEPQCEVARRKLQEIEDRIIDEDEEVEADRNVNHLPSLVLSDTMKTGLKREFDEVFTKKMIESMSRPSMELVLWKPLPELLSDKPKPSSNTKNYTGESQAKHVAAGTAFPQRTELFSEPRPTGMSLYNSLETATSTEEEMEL
UniProt Q8N6S5, sequence (Q8N6S5 whole entry): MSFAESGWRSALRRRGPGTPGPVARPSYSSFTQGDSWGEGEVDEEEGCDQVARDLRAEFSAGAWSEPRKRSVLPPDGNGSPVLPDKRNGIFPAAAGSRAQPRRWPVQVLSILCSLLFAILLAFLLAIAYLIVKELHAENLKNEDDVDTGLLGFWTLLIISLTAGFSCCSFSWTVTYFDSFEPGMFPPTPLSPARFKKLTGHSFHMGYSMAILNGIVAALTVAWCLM
UniProt Q969E8, sequence (Q969E8 whole entry): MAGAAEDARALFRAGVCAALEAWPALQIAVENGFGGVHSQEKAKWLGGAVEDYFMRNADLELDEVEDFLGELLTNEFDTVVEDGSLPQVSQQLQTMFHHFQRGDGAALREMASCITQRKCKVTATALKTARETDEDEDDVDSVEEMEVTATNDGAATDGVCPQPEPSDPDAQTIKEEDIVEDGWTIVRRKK

Row | Target | log2 ratio of iodoacetamide-alkyne labeling
1 | TSR2 C17 (UniProt Q969E8) | 0.599 (inactive)
2 | ARID2 C1549 (UniProt Q68CP9) | 0.434 (inactive)
3 | DIDO1 C455 (UniProt Q9BTC0) | 0.67 (inactive)
4 | ARL6IP6 C48 (UniProt Q8N6S5) | 0.392 (inactive)
5 | CCDC117 C81 (UniProt Q8IWD4) | 1.66 (active)
6 | CCAR1 C579 (UniProt Q8IX12) | 0.0854 (inactive)
7 | UniProt Q99590_C478 | 0.396 (inactive)
8 | CAMSAP1 C1379 (UniProt Q5T5Y3) | 1.45 (active)
9 | DHX38 C27 (UniProt Q92620) | 1.36 (active)
10 | ZNF746 C425 (UniProt Q6NUN9) | 0.385 (inactive)
11 | CCDC50 C85 (UniProt Q8IVM0) | 0.455 (inactive)
12 | ZFYVE16 C895 (UniProt Q7Z3T8) | 0.597 (inactive)
13 | DHX38 C20 (UniProt Q92620) | 1.36 (active)
